Data taken from PubChem BioAssay AID624040 (The Scripps Research Institute Molecular Screening Center, 2012).
In all, about 360,000 compounds went through this assay and about 2,100 (0.58%) were called active.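 Rule for the calls: active = inhibition above a per-plate cutoff, the mean of that plate's test compounds plus 3 SD (cut at about 27% in these data); inactive = the rest.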 For the sample, actives were picked, then their nearest neighbours and some compounds at random.

biological target: Muscarinic acetylcholine receptor M5 (Homo sapiens) (UniProt P08912); assay: human M5 muscarinic receptor antagonists, primary screen, CHO cells, Fluo-8 calcium fluorescence (AID 624040); details: CHO-hM5 cells, ACh EC80, at 3 µM, hits give high values;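 note: 0% = acetylcholine EC80 with DMSO and 100% = DMSO without agonist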
Sequence (P08912 whole entry, looked up): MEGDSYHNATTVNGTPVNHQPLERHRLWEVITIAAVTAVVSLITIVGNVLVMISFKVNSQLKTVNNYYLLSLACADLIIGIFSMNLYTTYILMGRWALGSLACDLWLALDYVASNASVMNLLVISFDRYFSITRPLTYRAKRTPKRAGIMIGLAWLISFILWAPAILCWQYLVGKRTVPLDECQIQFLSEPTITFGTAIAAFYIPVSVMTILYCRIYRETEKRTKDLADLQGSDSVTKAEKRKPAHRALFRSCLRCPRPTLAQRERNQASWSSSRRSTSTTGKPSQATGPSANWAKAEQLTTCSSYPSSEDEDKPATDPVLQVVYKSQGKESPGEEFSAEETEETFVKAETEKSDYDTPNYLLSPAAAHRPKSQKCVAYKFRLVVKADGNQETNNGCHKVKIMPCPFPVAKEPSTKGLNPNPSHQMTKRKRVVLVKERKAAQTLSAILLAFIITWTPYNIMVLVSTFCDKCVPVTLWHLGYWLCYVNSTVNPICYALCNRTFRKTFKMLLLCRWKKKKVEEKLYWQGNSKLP

inhibition, active:
CCC(C(=O)OCC(=O)Nc1ccc(C(=O)Nc2ccc(OC)cc2)cc1)c1ccccc1 (configuration not stated) 36.3%
O=C(NNS(=O)(=O)c1ccc(Cl)cc1)C1CCN(Cc2ccccc2)CC1 40.5%
Nc1nnc(SCC(=O)Nc2ccc3nc(SCC(=O)Nc4ccccc4)sc3c2)s1 43.5%
CN(CC#CCC(c1ccccc1)c1ccccc1)C(C)(C)C 56.4%
Cc1nc2ccccc2cc1OCc1ccc(F)cc1 47.8%
O=C(Oc1ccc(-c2nnco2)cc1)c1ccc(F)c(S(=O)(=O)N2CCOCC2)c1 27.2%
CSc1nsc(NC(=O)Nc2ccccc2)n1 31.1%
CCCCCC(O)(CCN1CCCCC1)c1ccccc1 (configuration not stated) 98.2%
CN1CCN(C(=O)N2c3ccccc3CCc3ccccc32)CC1 98.8%
CCN1/C(=C\c2ccc3ccccc3[n+]2CC)Sc2cc(C)ccc21 48.1%
O=C(c1ccc(N2CCCC2=O)cc1)N1CCN(c2ccc(C(F)(F)F)cc2[N+](=O)[O-])CC1 29.3%
Cc1cc(-c2ccc(S(=O)(=O)N3CCN(c4cccc(C(F)(F)F)c4)CC3)s2)on1 53.9%
COC(=O)c1ccc(NC(=O)c2ccccc2NS(=O)(=O)c2ccccc2)cc1 31.6%
CN1CCC[C@@H]1CCO[C@](C)(c1ccccc1)c1ccc(Cl)cc1 98.5%
O=C(NC1=CC(=O)c2ccccc2C1=O)c1ccccc1 36.2%
COc1cccc(CNC(=O)CCC2CCCN(C(=O)c3cc(C)[nH]n3)C2)c1 (configuration not stated) 32.7%
COc1ccc(-c2cc(C(=O)N(C)Cc3ccc(OC)c(OC)c3OC)c3ccccc3n2)cc1OC 29.8%
CC(C)S(=O)(=O)c1csc(NC(=O)Nc2ccc(Cl)cc2)c1Cl 37.3%
CC(C)OCCCNc1ncnc2c1[nH]c1ccc(F)cc12 36.1%
CCn1c(CNC(=O)c2cc(OC)c(OC)c(OC)c2)cc2cc(C)ccc21 48%
COc1cccc(CNc2nc(NCc3cccs3)nc3ccsc23)c1 44.2%
CC(C)c1ccc2oc(=O)cc(CN3CCN(Cc4ccccc4)CC3)c2c1 27.9%

inhibition, inactive:
O=C(Nc1ccc(Cl)cn1)c1cnn2cccnc12 -6.64%
Cc1ccc(NC(=O)c2ccc(Oc3ncccn3)cc2)cc1 9.93%
CN(C)CCNc1ccc(-c2n[nH]c(=O)c3ccccc23)cc1[N+](=O)[O-] 5.87%
CCN(CC)c1ccc(NC(=O)CN2CCN(c3ccccn3)CC2)cc1 1.09%
CC(Sc1nn(-c2ccc(Cl)cc2)c(=S)s1)C(=O)NCC1CCCO1 (configuration not stated) -4.62%
NC(=O)C1(N2CCCCC2)CCN(C2CC(=O)N(Cc3ccc(N4CCCC4=O)cc3)C2=O)CC1 (configuration not stated) -5.49%
CC(C)(C)NCc1cc(Br)ccc1OC1CCCC1 -2.57%
COC(C/C=C/C(=O)[C@@H](C)OCc1ccccc1)OC 3.64%
CCC(=O)c1ccc(N2CCN(C(=O)c3cc([N+](=O)[O-])ccc3F)CC2)c(F)c1 17.6%
Cc1ccc(OCc2cc(C(=O)N(C)CCn3ccnc3C)no2)cc1C -4.53%
Cc1ccn2c(=O)c(C(=O)NCCC3=CCCCC3)c(O)nc2c1 2.86%
O=C(CCl)Nc1ccc(Sc2ccc(NC(=O)CCl)cc2)cc1 2.24%
NC1=NC(=O)S/C1=C\c1ccc(O)cc1 -0.48%
CC(C)c1ccc(NC(=O)CCN2C(=O)c3ccc([N+](=O)[O-])cc3C2=O)cc1 -6.62%
COc1ccc2c(c1)[C@H]1[C@H](CO2)[C@H](c2ccccc2)[C@]2(C)C(=O)Nc3cc(F)c(F)cc3C(=O)N12 11.7%
CC/C(=C\c1ccc(Cl)cc1)c1ccncc1 4.13%
O=C(CC(O)(C(F)(F)F)C(F)(F)F)Nc1ccc(Cl)c(Cl)c1 17.8%
CC1OC2C(OC1C)N(S(C)(=O)=O)CCN2S(C)(=O)=O (configuration not stated) -2.68%
CCC(C(=O)NC1CCCC1)N(C(=O)c1snc(C(N)=O)c1N)c1ccc2c(c1)OCCO2 (configuration not stated) -5.82%
CCc1ccccc1NC(=O)NCCN1CCCCC1 -5.44%
CSc1ccccc1OCc1cc(C(=O)N2C[C@H]3CC[C@H]2C3)no1 23.9%
CN/C(=C\[N+](=O)[O-])NCCSCc1csc(CN(C)C)n1 4.23%
CCN(C(=O)CSc1nnnn1-c1ccc(OC)cc1)C1CCS(=O)(=O)C1 (configuration not stated) 12.8%
CC(NC(=O)c1ccc(Cl)cc1)C(=O)N1CCCCC1 (configuration not stated) -2.56%
O=C(NC(=S)Nc1ccc(Cl)cc1Cl)C1CC1 6.51%
COc1cccc(CNc2nc3cc(-c4csc5ccccc45)sc3c(=O)n2C)c1 2.12%
CC(C)c1nnc(NC(=O)C2CCCN2S(=O)(=O)c2ccc(Cl)cc2)s1 (configuration not stated) -0.86%
CCc1ccc(N(C(=O)c2csnn2)C(C(=O)NC2CCCCC2)c2cccnc2)cc1 (configuration not stated) -0.48%
Cc1cccc(NS(=O)(=O)c2ccc(C)c(C(=O)NCC(c3ccccc3)N(C)C)c2)c1 (configuration not stated) 5.12%
CCOC(=O)c1ccc(N/C(=N/S(=O)(=O)c2ccccc2)c2ccccc2)cc1 -3.7%
CN(C)Cc1ccccc1C1(O)c2ccccc2CSc2ccccc21 (configuration not stated) 18.8%
Cc1ccc(S(=O)(=O)N2CCOCC2)cc1C(=O)OC1CCCCC1=O (configuration not stated) 5.95%
Fc1ccc(COc2cccc(-c3n[nH]c(=S)o3)c2)cc1 8.85%
CCN(C(=O)CSc1nc2ccccc2n1CC)C1CCS(=O)(=O)C1 (configuration not stated) -0.58%
C=CCN(c1ccccc1C(=O)NCC(=O)OCC)S(=O)(=O)c1ccc(C)cc1 3.91%
COc1ccc(OCCCCN2CCC(C)CC2)cc1 5.32%
S=C(Nc1ccc(Br)cc1)NC1CCN(Cc2ccccc2)CC1 -2.81%
CC1CN(c2nc(-c3ccccc3)nnc2-c2ccccc2)CC(C)O1 (configuration not stated) 0.03%
COc1ccc(CNC(=O)COc2cccnc2[N+](=O)[O-])cc1 8.36%
COc1ccc(CN2CC(C(=O)NC3CCCCC3)CC2=O)cc1 (configuration not stated) -0.55%
CSc1cccc(NC(=S)N(C(C)C)C(C)c2ccccn2)c1 (configuration not stated) 4.26%
CCCCN(C(=O)C(CCSC)N1C(=O)c2ccccc2C1=O)c1c(N)n(CCC)c(=O)[nH]c1=O (configuration not stated) -3.24%
Cn1c(CCCOc2ccc(Cl)cc2Cl)n[nH]c1=S 6.7%
COc1c(O)ccc2c1CN1CCc3cc4c(cc3C1C2)OCO4 (configuration not stated) 4.81%
O=C(COC(=O)c1ccc(N2CCCC2=O)cc1)c1ccc(OC(F)F)cc1 6.05%
CCc1ccc[n+](-c2nc([O-])sc2C=O)c1 9.19%
CN(C)C(CNC(=O)c1cccc(S(=O)(=O)Nc2ccc(Br)cc2)c1)c1ccco1 (configuration not stated) 4.75%
O=C(NCc1ccccc1)C1CCCN(c2nc3ccsc3c(=O)s2)C1 (configuration not stated) -8.79%
O=C(CSc1nccn1-c1cccc(F)c1)NC1CCCC1 0.21%
COc1ccc(CC(=O)NC2CCSc3ccccc32)cc1OC (configuration not stated) 17.6%
CC(C)(C)S(=O)(=O)N1Cc2cc(CO)cc(CCO)c2[C@H]1CCO -3.33%
O=S1(=O)CC/C(=N\Nc2ccc(F)cc2)c2ccsc21 -3.05%
Cc1cccc(N2CCN(S(=O)(=O)c3ccc(-c4cc(C)no4)s3)CC2C)c1 (configuration not stated) -1.63%
COc1ccc(C(=O)NC2CC2)cc1OC1CCN(C/C=C/c2ccccc2)CC1 3.15%
CSCCC(C(=O)NC1=NCCS1)N1C(=O)c2ccccc2C1=O (configuration not stated) 6.62%
CCOc1ccc2[nH]c(=O)c(CN(CCCO)S(=O)(=O)c3ccc(F)cc3)cc2c1 11.3%
COc1cccc(-c2ccc(C#N)c(SCC(=O)NCCc3ccc(Cl)cc3)n2)c1 -0.91%
COc1cccc(-n2c(N)cc(=O)nc2SCC(=O)Nc2cc(C)on2)c1 -11.3%
CCN1CCC(O)(/C=C/c2ccc(C)cc2)C(C(=O)/C=C/c2ccc(C)cc2)C1 (configuration not stated) 5.72%
CCOCCn1[nH]c2ccccc2c1=O 3.03%
CCOc1ccc(Br)cc1S(=O)(=O)N1CCC(C(=O)O)CC1 10.7%
C[C@H](CO)N1C[C@H](C)[C@@H](CN(C)S(=O)(=O)c2ccc(F)cc2)OCc2cnnn2CCCC1=O -6.37%
O=C(O)c1n[nH]nc1-c1ccccc1 -3.66%
Cc1cc(NS(=O)(=O)c2ccc(NC(=O)c3cccc(OC(F)F)c3)cc2)nc(C)n1 -2.8%
COc1cccc(/C=C2\SC(=N)N(c3ccc(F)cc3)C2=O)c1 11%
C=CCC(NC(=O)Cc1ccccc1)C(=O)NCCC (configuration not stated) -3.26%
CCN(CC)S(=O)(=O)c1ccc2nc(CSc3nnnn3-c3ccc(O)cc3)[nH]c2c1 10.1%
COc1ccccc1NC(=O)CSc1nnc(-c2ccoc2C)n1CCc1ccccc1 6.68%
O=C(c1cc(COc2c(F)cccc2F)on1)N1CCSCC1 -3.86%
COc1ccccc1CNc1nc(Nc2ccccc2Cl)c2sccc2n1 11.1%
COc1cc(OC)cc(C(=O)NC(=S)N2CCN(c3ccc(C(F)(F)F)cc3[N+](=O)[O-])CC2)c1 18.9%
O=C(NCc1cccnc1)c1nc(-c2cccs2)no1 5.2%
CN(Cc1ccc(CNC[C@H]2O[C@@H](n3cnc4c(N)ncnc43)[C@H](O)[C@@H]2O)o1)S(C)(=O)=O -3.06%
Cc1nnc(SCCCCSc2nnc(C)c(=O)[nH]2)[nH]c1=O -7.67%
Cc1ccc(C(=O)N2CCCc3ccccc32)c(Cl)c1 16.7%
